Lassa entry inh = qHTS for Inhibitors of binding or entry into cells for Lassa Virus. Lassa virus pseudotype entry inhibition, cell reporter. Potency, µM (doses to about 37.9 µM), for inactives: top-dose activity change, negative = inhibition, actives largely listed as inhibitors. 1.2% of 300,000 active; calls by dose curve; tested in HEK293 cells; also: potency is read from the fitted curve at half-maximal effect; nearly all actives have a fitted effect of over 50% in size
FMDV inh = High Throughput Screening for Foot and Mouth Disease Virus Antivirals; FMDV antiviral cell-based qHTS; Potency, µM (top dose mostly 57.9 µM), for the others: at the highest dose activity change, negative = inhibition, actives largely listed as inhibitors; 1.2% of 410,000 active; AID 1159524, 2015; calls by dose curve; tested in HEK293T cells; also: read-out not given here; potency is read from the fitted curve at half-maximal effect; nearly all actives have a fitted effect of over 45% in size
HCMV inh = qHTS Assay for inhibitors of the human cytomegalovirus (HCMV). HFF cells, HCMV-luciferase reporter, 72 h; active compounds read low. activity change, negative = inhibition, % at 57.5 µM. 4.5% of 410,000 active; in the data active = activity change below about -60%; inconclusive = no clear call, values can overlap the other calls; inactive = above about -39%
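Cell-based, HFFs, 1000 cells/well, 16 h 37C; cpds in DMSO + HCMV-luc, MOI 1 PFU/cell; 72 h 37C; OneGlo luminescence after 5 min RT; norm. to buffer vs Salinomycin 10uM.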
Marburg entry inh = qHTS for inhibitors of binding or entry into cells for Marburg Virus; Marburg virus pseudotyped entry inhibition, cell reporter; Potency, µM (titrated, usually from 37.8 µM), inactives show at the top dose activity change, negative = inhibition, usual class: inhibitors; 1.8% of 300,000 active; calls by dose curve; tested in HEK293 cells; also: potency is read from the fitted curve at half-maximal effect
Starred values were filed as active, the others as inactive; [ ] = remark or other dose. In the library only some 6.2% were active in any assay of this set; here they are far more common. % is scaled to controls: 0 for no effect and ±100 for the full control effect.

For COc1cc2c(c(OC)c1OC)[C@@]1(c3ccccc3)CCCCC[C@H]1[C@@H]2NC(=O)C(F)(F)F the results were Lassa entry inh -29%[14.3 µM] and Marburg entry inh -13%[14.2 µM].
For COc1c(/C=N/Nc2ccc([N+](=O)[O-])cc2[N+](=O)[O-])c(C)nn1-c1ccccc1 the results were Lassa entry inh -3%, FMDV inh -4%, HCMV inh -16 and Marburg entry inh 14%.
For CCN(CC)c1ccc(/C=N/NC(=O)c2ccoc2C)c(O)c1 the results were FMDV inh -16% and HCMV inh -100*.
Screening CC(=O)Nc1ccc(NC(=O)CSc2nc3ccccc3nc2N2CCCCC2)cc1 returned Lassa entry inh 4%, FMDV inh 9%, HCMV inh -13 and Marburg entry inh 21%[46.1 µM].
Screening C[C@@H]1CN(C2CCN(C(=O)COc3ccccc3)CC2)C[C@H](C)O1 returned Marburg entry inh 7%.
Screening O=C(NCc1cccc(F)c1)c1ccc2nc(CCc3ccccc3)oc2c1 returned Lassa entry inh -4%[46.1 µM], FMDV inh 16% and HCMV inh 68.
Cc1cc(N2CCN(c3ccccc3)CC2)nc(-n2nc(C)cc2C)n1 was read as Lassa entry inh 36%[14.3 µM], FMDV inh inconclusive, HCMV inh -34 and Marburg entry inh inconclusive.
Screening Cn1ncnc2c(=O)n(C)c(=O)nc1-2 returned FMDV inh 1.6µM*.
For COC(C(=O)Nc1ccc(S(=O)(=O)Nc2cccc3ccccc23)cc1)c1ccccc1 (stereo not given) the results were Lassa entry inh inconclusive, FMDV inh 0%, HCMV inh -88* and Marburg entry inh -20%.
CC1=C(O)C(=O)[C@H]2O[C@@H]2C1=O was read as FMDV inh 11%.
`C=C1C(O)[C@@H]2O[C@]3(CC[C@H](/C=C/C(C)[C@@H]4CC(C)=CC5(O[C@H](C[C@@](C)(O)C(=O)O)CCC5O)O4)O3)CC[C@H]2O[C@@H]1C(O)CC(C)[C@H]1OC2(CCCCO2)CCC1C` (stereo not given in full) gave FMDV inh 1µM*.
O=S(=O)(NCC(c1ccco1)N1CCN(c2ccc(F)cc2)CC1)c1ccc2c(c1)OCCO2 (stereo not given) was read as Lassa entry inh inconclusive, FMDV inh -39%, HCMV inh -75* and Marburg entry inh inconclusive.
Screening Clc1ccc(CNC2CCN(Cc3ccccc3)CC2)cc1 returned Lassa entry inh -18%[46.1 µM], FMDV inh -26%, HCMV inh -2 and Marburg entry inh 10µM*.
Screening CC(=O)c1ccc(NS(=O)(=O)Cc2ccc(Cl)cc2)cc1 returned Lassa entry inh 6%, FMDV inh 34%, HCMV inh 70 and Marburg entry inh 4%.
Screening Cc1cc(N2CCCC2=O)cc(C)c1S(=O)(=O)NCCOc1ccccc1 returned Lassa entry inh -1%, HCMV inh -77* and Marburg entry inh -25%.
CSc1cccc(NS(=O)(=O)c2ccc(C(C)=O)cc2)c1 was read as Lassa entry inh inconclusive, FMDV inh 11%, HCMV inh -68* and Marburg entry inh inconclusive.
Nc1[nH]c(C(=O)c2ccccc2)c(-c2cccnc2)c1C(=O)c1ccccc1 was read as HCMV inh -3.
For CCN1/C(=C/c2ccc3cccc(C)c3[n+]2CC)Sc2ccccc21 the results were Lassa entry inh 6.5µM*, FMDV inh 7.9µM*, HCMV inh -104* and Marburg entry inh 2.6µM*.
Cc1cccn2c(=O)c3cc(C(=O)NCC4CCCO4)c(=N)n(CC4CCCO4)c3nc12 (stereo not given) was read as Lassa entry inh 14%, FMDV inh -15%, HCMV inh -70* and Marburg entry inh inconclusive.
For O=C(O)c1ccccc1N=Cc1c(O)n(-c2nccs2)c(=O)c2ccccc12 the results were FMDV inh 0% and HCMV inh inconclusive.
For CC(=O)c1c(C)oc2ccc(N(C(C)=O)S(=O)(=O)c3cccc4cccnc34)cc12 the results were Lassa entry inh inconclusive, FMDV inh inconclusive, HCMV inh -79* and Marburg entry inh inconclusive.
CCCCCCCCCn1ccc(=N)cc1 was read as Lassa entry inh inconclusive, FMDV inh 20µM*, HCMV inh -95* and Marburg entry inh inconclusive.

From PubChem
